Records with an inconclusive call do not appear. Calls of active or inactive are those of the source. Rule for the calls: active = hit-call score of the fitted dose curve at least 0.9, where 1 is the maximum; inconclusive = response in the unintended direction; inactive = score below 0.9.
Biological target: bovine Dopamine Receptor (DR), Non-selective Binding, DRD1 (gene 281125) (UniProt Q95136)
Test: NVS_GPCR_bDR_NonSelective: NovaScreen (NVS) G Protein-Coupled Receptor Assay for bovine Dopamine Receptor (DR), Non-selective Binding (AID 2283241)
How it was run: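 Bovine striatal membranes; radioligand displacement read by filtration and scintillation counting 1 h after dosing, loss of signal vs DMSO. Screened in duplicate at 25 uM, then concentration-response for hits.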

Chain of bovine Dopamine Receptor (DR), Non-selective Binding, DRD1 (gene 281125) (Q95136 whole entry, looked up): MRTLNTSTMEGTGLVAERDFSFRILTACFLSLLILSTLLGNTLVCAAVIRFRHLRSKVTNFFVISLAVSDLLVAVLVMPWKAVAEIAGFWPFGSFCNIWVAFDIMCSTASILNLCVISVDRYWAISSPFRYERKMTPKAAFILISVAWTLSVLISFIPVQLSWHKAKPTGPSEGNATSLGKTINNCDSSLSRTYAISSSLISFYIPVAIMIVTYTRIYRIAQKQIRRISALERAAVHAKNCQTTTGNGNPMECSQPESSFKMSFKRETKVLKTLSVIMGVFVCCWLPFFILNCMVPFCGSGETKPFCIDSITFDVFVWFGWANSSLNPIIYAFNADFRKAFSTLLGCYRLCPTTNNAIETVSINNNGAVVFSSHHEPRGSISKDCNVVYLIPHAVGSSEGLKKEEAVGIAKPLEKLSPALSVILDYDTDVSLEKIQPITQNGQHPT

Compound	AC50
CCn1nc(Cc2ccccc2)cc1C1CCN(C[C@H]2C[C@H](N(C)[C@@H](C(=O)O)C(C)C)C[C@@H]2c2cccc(F)c2)CC1	18.6 µM (active)
CCCN(C1CCN(C(=O)C2CCNCC2)CC1)[C@@H]1CCc2ccc(OC)cc2C1	8.91 µM (active)
Cc1[nH]cnc1C[C@H]1CCc2c(C)c3ccccc3n2C1=O	8.58 µM (active)

System: guinea pig Leukotriene B4 Receptor (LTB4), gene 100379538
Test: NVS_GPCR_gLTB4: NovaScreen (NVS) G Protein-Coupled Receptor Assay for guinea pig Leukotriene B4 Receptor (LTB4) (AID 2283247)
How it was run: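 Radioligand displacement on guinea pig spleen membranes, filter-based scintillation counting 2 h after dosing. Primary duplicate single point at 25 uM; hits over threshold (e.g. 30% inhibition) run in concentration-response up to 50 uM, DMSO baseline.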

Compound	outcome	AC50
O=C(CCCCCCCCc1cccnc1)N1CCC(C=C(c2ccccc2)c2ccccc2)CC1	inactive	
O=C(O)c1cccc(Oc2ccccc2)c1	inactive	
COc1ccc2sc(C(=O)Nc3nnn[nH]3)c(OC(C)C)c2c1	inactive	
CCCN(C1CCN(C(=O)C2CCNCC2)CC1)[C@@H]1CCc2ccc(OC)cc2C1		9.93 µM (active)
O=C(O)CCN(C1(C(=O)NO)CCCC1)S(=O)(=O)c1ccc(Oc2ccc(F)cc2)cc1		0.951 µM (active)

Biological target: human Serotonin, 5-Hydroxytryptamine Receptor 2A (5HT2A), HTR2A (gene 3356) (UniProt P28223)
Sequence (P28223 whole entry, looked up): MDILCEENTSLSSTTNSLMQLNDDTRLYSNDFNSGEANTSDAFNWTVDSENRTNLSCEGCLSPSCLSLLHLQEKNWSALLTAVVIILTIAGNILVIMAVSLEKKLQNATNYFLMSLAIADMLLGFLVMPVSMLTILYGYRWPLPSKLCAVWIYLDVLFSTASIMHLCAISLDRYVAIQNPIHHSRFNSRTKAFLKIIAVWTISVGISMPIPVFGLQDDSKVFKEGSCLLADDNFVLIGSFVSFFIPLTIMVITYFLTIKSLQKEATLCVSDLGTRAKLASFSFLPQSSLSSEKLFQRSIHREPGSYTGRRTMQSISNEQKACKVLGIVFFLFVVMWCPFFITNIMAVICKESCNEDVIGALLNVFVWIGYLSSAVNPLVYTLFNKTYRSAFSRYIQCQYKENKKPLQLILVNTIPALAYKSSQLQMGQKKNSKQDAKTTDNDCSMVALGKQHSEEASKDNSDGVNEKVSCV
Test: NVS_GPCR_h5HT2A: NovaScreen (NVS) G Protein-Coupled Receptor Assay for human Serotonin, 5-Hydroxytryptamine Receptor 2A (5HT2A) (AID 2283249)
How it was run: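 Human cortex membranes, cell-free radioligand binding; filter-based scintillation read 1.5 h after dosing. Duplicate screen at 25 uM first; displacement of specific binding (loss of signal) versus DMSO.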

Compound	AC50	outcome
CC[C@H]1CC[C@H](NCc2cc3c(cc2OC)[C@H]2C[C@H]2C(=O)N3C)[C@H](c2ccccc2)N1	9.49 µM (active)	
CCOC(=O)COc1ccc2c(c1)CC(NCC(O)c1cccc(Cl)c1)CC2 (stereo unspecified)	12.1 µM (active)	
CCN(C(=O)c1cc(C)cc(OC[C@H](C)Nc2ccncc2)c1)C(C)C		inactive
O=C(CCCCCCCCc1cccnc1)N1CCC(C=C(c2ccccc2)c2ccccc2)CC1		inactive
CNS(=O)(=O)c1cc(C(=O)N2CCC(CCN3C4CCC3CC(n3c(C)nc5ccccc53)C4)(c3cccc(F)c3)CC2)c(Cl)cc1F (stereo unspecified)	1.52 µM (active)	
Cc1[nH]cnc1C[C@H]1CCc2c(C)c3ccccc3n2C1=O	1.45 µM (active)	

System: guinea pig Muscarinic, Peripheral (Mperiperal) Receptor, Non-selective Binding, gene 100379235
Test: NVS_GPCR_gMPeripheral_NonSelective: NovaScreen (NVS) G Protein-Coupled Receptor Assay for guinea pig Muscarinic, Peripheral (Mperiperal) Receptor, Non-selective Binding (AID 2283250)
Method: NVS_GPCR_gMPeripheral_NonSelective is a biochemical, single-readout assay that uses extracted gene-proteins from Guinea pig bladder membranes in a tissue-based cell-free assay. Measurements were taken 1 hour after chemical dosing in a 48-well plate.NVS_GPCR_gMPeripheral_NonSelective is one of one assay component(s) measured or calculated from the NVS_GPCR_gMPeripheral_NonSelective assay. It is designed to make measurements of radioligand binding, a form of binding reporter, as detected with scintillation counting signals by Filter-based radiodetection technology.Data from the assay component NVS_GPCR_gMPeripheral_NonSelective was analyzed into 1 assay endpoint. This assay endpoint, NVS_GPCR_gMPeripheral_NonSelective, was analyzed in the positive analysis fitting direction relative to DMSO as the negative control and baseline of activity. Using a type of binding reporter, loss-of-signal activity can be used to understand changes in the binding as they relate to the gene Chrm3. Furthermore, this assay endpoint can be referred to as a primary readout, because the performed assay has only produced 1 assay endpoint. To generalize the intended target to other relatable targets, this assay endpoint is annotated to the gpcr intended target family, where the subfamily is rhodopsin-like receptor.
Binding assays used specific radioligands (tritiated, iodinated) with non-radioactive competitive displacement ligands in agonist or antagonist protocols (as indicated) and various reference compounds and inhibitors to titrate specific binding to receptors and transporters. Most enzyme assays (CYPs, kinases, phosphatases, proteases, HDACs) used recombinant protein and specific substrates (fluorescence mostly, some colorimetric and radioactive) and inhibitors, followed by a biochemical separation of substrate and product. All assays for the biochemical HTS were initially run in duplicate at a single concentration (10 uM for CYP450 assays and 25 uM for all others). Assay-chemical combinations meeting a pre-defined threshold (e.g., 30% inhibition and other criteria defined below) were then run in singleton concentration-response format with maximum concentration of 20 uM for CYPs and 50 uM for all others. Each assay was run with positive and negative controls, and concurrent controls on every plate. The follow-up (secondary) screen tested active chemical-pairs in concentration series, as well as a few additional assays not tested in the primary screen, some selected negative inactives, and several cases re-run in the concentration series for confirmatory purposes.

Compound	AC50	outcome
CC[C@H]1CC[C@H](NCc2cc3c(cc2OC)[C@H]2C[C@H]2C(=O)N3C)[C@H](c2ccccc2)N1	1.05 µM (active)	
CCOC(=O)COc1ccc2c(c1)CC(NCC(O)c1cccc(Cl)c1)CC2 (stereo unspecified)	22.9 µM (active)	
Nc1ccc(Nc2ccccc2)cc1		inactive
CCCN(C1CCN(C(=O)C2CCNCC2)CC1)[C@@H]1CCc2ccc(OC)cc2C1	0.00229 µM (active)	
CNS(=O)(=O)c1cc(C(=O)N2CCC(CCN3C4CCC3CC(n3c(C)nc5ccccc53)C4)(c3cccc(F)c3)CC2)c(Cl)cc1F (stereo unspecified)	5.36 µM (active)	
COCCOc1cc2cc(C(=O)NC3CCN(C(C)C)CC3)n(CC(=O)Nc3ccc(Cl)cn3)c2cn1		inactive
Cc1[nH]cnc1C[C@H]1CCc2c(C)c3ccccc3n2C1=O	10.5 µM (active)	
